Laboratory results: ChEMBL document CHEMBL4513216, “Probing the Open Global Health Chemical Diversity Library for Multistage-Active Starting Points for Next-Generation Antimalarials” (ACS Infect Dis, 2020)
The whole screen tested about 69,000 compounds, of which about 8,600 (12%) showed an effect of 50% or more. The entries come from a sample that favours strong results as a whole.

Test system: Plasmodium berghei
Test: Screen against P. berghei liver stage (PbLuc), transformed with Luciferase, at 10uM
Assay type: functional, HepG2
Details: tested at 10 uM

Row | SMILES | INHIBITION
1 | Cc1cnc(-c2nc(C3CCN(C(=O)Cc4ccsc4)CC3)no2)cn1 | 2.71%
2 | COc1ccc(CNCCc2cccc(C(N)=O)c2)cc1C | 11.8%
3 | CN1CC[C@]2(CN(CC3CCOCC3)C[C@H]2c2ccccc2)C1=O | 43.4%
4 | COCCNC(=O)[C@@H]1CN(c2cc(OC)ncn2)C[C@H]2OCC[C@H]21 | 24.9%
5 | c1cncc(N2CCCC3(CCN(CCN4CCCC4)CC3)C2)c1 | -26.1%
6 | Nc1nc(CNc2nccc(CCC(F)(F)F)n2)cs1 | 32.7%
7 | O=C([C@@H]1C[C@@H]2CCN(C3CCOCC3)C[C@H]2O1)N1CCCC1 | -9.26%
8 | Cc1nc(COC[C@H]2CCC[C@]23CN(CC2CC2)CCO3)cs1 | 54.4%
9 | COCCNC(=O)c1cc(C(C)C)nc(N2CCCC2)n1 | 16.8%
10 | Cc1nn(C)c2ncnc(N3CCC(O)(CN4CCCC4)CC3)c12 | 30%
11 | Cc1ccc(CNc2cc3[nH]c(O)nc3cc2C)cc1 | -46.3%
12 | Cn1c2ccccc2c2ncn(CCN3CCOCC3)c(=O)c21 | 63.6%
13 | CC(NC(=O)N(C)CCCOc1ccccc1)c1nncn1C (stereo not drawn) | 0.914%
14 | O=C(NC1CC1)[C@@H]1CCO[C@@H]2CCN(C3CCOCC3)C[C@@H]21 | 26.8%
15 | COCCCN1CC2(CCN(Cc3ncc[nH]3)CC2)CC1=O | 28.7%
16 | CCc1cc(NC(=O)C2CCCN(C(=O)NCC(C)C)C2)[nH]n1 (stereo not drawn) | 19.3%
17 | CCS(=O)(=O)N(C)C1CCN(C(=O)c2ccc(C)c(C)c2)CC1 | 27.7%

Row | SMILES | INHIBITION
18 | Cc1cnc(CNC(=O)[C@@]23CCO[C@@H]2CCN(c2ncccn2)C3)cn1 | 9.51%
19 | CC1CCCCN1C(=O)c1nc2c(n1C(C)C)CCN(C)C2 (stereo not drawn) | 58.5%
20 | O=C([C@H]1COC[C@H]2CN(C3CCCC3)C[C@H]21)N1CCCO1 | 71.4%
21 | COc1ccc(OC)c(C(O)CN2CCN(C3CCCC3)CC2)c1 (stereo not drawn) | -113%
22 | Brc1ccc(NCc2ccc(Cn3ccnc3)cc2)nc1 | -51.4%
23 | CN(C)CCn1c([C@H]2CCCO2)cc2cccnc21 | 56.8%
24 | COc1cccc(-c2noc(C3CCN(Cc4ccccc4C)C3)n2)c1 (stereo not drawn) | 45.6%
25 | O=C(NCc1ccc2c(c1)CCCO2)c1ccc(C2CCNC2)cc1 (stereo not drawn) | 50.4%
26 | COc1ccc(NC(=O)CCNc2ncccn2)cn1 | 61%
27 | CCN1C(=O)C(c2ccccc2)CC12CCN(CCO)CC2 (stereo not drawn) | 19.8%
28 | Cc1ccc(N2CCC(C(O)c3cccs3)CC2)nn1 (stereo not drawn) | 56.3%
29 | COCC(c1cccc(C(F)(F)F)c1)N(C)C(=O)c1ccccn1 (stereo not drawn) | -5.285%
30 | Cc1ccc(NC2CCN(C(=O)COc3ccccc3)CC2)nn1 | -29.7%
31 | O=C1CC2(CCCCN2CC2CC2)CN1c1ccccc1 (stereo not drawn) | -31.4%
32 | O=C1COC2(COCCN(Cc3ccsc3)C2)CN1c1ccoc1 (stereo not drawn) | 12.4%
33 | Clc1ccc(CN2CCCC2Cn2cncn2)c2ncccc12 (stereo not drawn) | 23.45%
